D1 potentiator = human D1 dopamine receptor positive modulation | P21728 | HEK293 TREx D1 cells, calcium flux, dopamine EC20 potentiation | potentiation, % at 10 µM | actives 0.036% (n = 360,000) | AID 504651; in the data active = potentiation above about 30%; note: 0% is about no effect
Target sequence (P21728 whole entry, looked up): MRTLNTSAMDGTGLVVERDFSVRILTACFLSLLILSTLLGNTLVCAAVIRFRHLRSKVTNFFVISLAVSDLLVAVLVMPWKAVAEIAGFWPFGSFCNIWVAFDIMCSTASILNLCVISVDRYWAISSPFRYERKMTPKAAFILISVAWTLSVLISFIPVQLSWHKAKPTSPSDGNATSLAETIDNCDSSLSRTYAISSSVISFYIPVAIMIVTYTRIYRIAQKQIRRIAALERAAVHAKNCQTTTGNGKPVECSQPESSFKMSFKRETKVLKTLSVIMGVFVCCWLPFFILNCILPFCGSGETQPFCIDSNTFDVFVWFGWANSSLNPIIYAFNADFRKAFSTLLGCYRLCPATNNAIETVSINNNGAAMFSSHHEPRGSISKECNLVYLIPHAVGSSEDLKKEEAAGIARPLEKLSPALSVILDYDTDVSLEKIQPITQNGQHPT
D1 antagonist = human D1 dopamine receptor antagonism | HEK293 TREx D1 cells, calcium flux, dopamine EC80; active compounds read low | activity change, negative = inhibition, % at 10 µM | actives 3.2% (n = 360,000) | AID 504652; in the data active = activity change below about -30%; note: % is set by controls: 0 for no effect and ±100 for the full control effect
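Inducible Hek293 Trex D1 cells (tetracycline, overnight, 30 C). Calcium dye 30–90 min RT. Antagonist mode: EC80 dopamine added after 180 s compound read.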
TRHR agonist = activates the human TRH receptor. P34981. TRHR cells, calcium flux fluo-8, FDSS agonist mode. activation, % at 2 µM. actives 0.18% (n = 360,000); note: 0% is about no effect
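In this calcium-flux screen, cells bearing human TRHR are dye-loaded with fluo-8, baselined for 10 cycles, then exposed to library compounds; positive kinetic calcium responses during the agonist phase mark hits, with TRH as control.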
TRHR PAM = allosteric enhancers of human TRH receptor | actives 0.66% (n = 360,000) | AID 493056 | enhancement, % at 2 µM | TRHR cells, fluo-8 calcium fluorescence, EC20 TRH enhancement | P34981; in the data active = enhancement above about 30%; note: 0% is about no effect
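TRHR-expressing cells loaded with fluo-8 calcium dye were read kinetically (ex 480/em 530) during compound addition, then stimulated with an EC20 of TRH (10 nM final). Enhancement of the Gq-mediated intracellular calcium response was scored.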
D1 agonist = agonists of human D1 dopamine receptor | AID 504660 | actives 1% (n = 360,000) | P21728 | activation, % at 2 µM | HEK293 T-REx D1 cells, calcium flux, agonist mode; note: 0% is about no effect
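Agonism was scored from calcium flux recorded over 180 s (1 read/s) after pintool compound addition, following a 10-cycle baseline. Cells were inducible force-coupled HEK293 TREx D1, plated overnight at 30 C and loaded with no-wash calcium dye.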
The depositor's hits bear a star; / = not tested or not shown. Most compounds without a hit are left out; they make up all but 4.6% or so of the library. Cut-off read from the data, not from the text of the source, unless noted: active = activation above about 30%; inactive = the rest.

SMILES | D1 potentiator | D1 antagonist | TRHR agonist | TRHR PAM | D1 agonist
CCOC(=O)c1nn(-c2ccccc2)c(=O)cc1OCC(=O)Nc1cc(C)ccc1OC | 6 | -4 | 1 | 2 | 2
Cc1ccc2c(c1)C(c1ccncc1)=NNC(c1ccc(F)cc1)=N2 | -10 | -39* | 0 | 4 | 0
CC(C)(C)NC(=O)CN(Cc1ccco1)C(=O)CCC(=O)Nc1nccs1 | 1 | -31* | 0 | 0 | 1
NS(=O)(=O)c1ccc(NC(=O)C(Sc2ccccc2)c2ccccc2)cc1 (stereo unspecified) | 0 | -33* | 1 | -3 | 4
CC(=O)C(Sc1nc(-c2ccccc2Cl)nc2c1c(=O)n(C)c(=O)n2C)C(=O)N(C)C (stereo unspecified) | 6 | 4 | 0 | -7 | 0
Cc1nc2cccnc2n1-c1cccc(C(=O)NCCc2ccc(S(N)(=O)=O)cc2)c1 | 0 | 8 | 0 | -1 | 0
COc1cccc2cc(C(=O)NCCc3c(C)[nH]c4ccc(F)cc34)c(=O)oc12 | -4 | -4 | -1 | 39* | 0
O=S(=O)(c1ccc(-c2ccccc2)cc1)N1CCCCC1 | -3 | -35* | 0 | 5 | 0
COc1ccc(CCNc2oc(-c3ccccc3OC)nc2C#N)cc1 | -10 | -11 | -1 | -4 | -4
CCOC(=O)c1cc(OC(=O)c2ccc(C)cc2)n(-c2ccccc2)n1 | -6 | -19 | -1 | 6 | 7
O=C(c1cccc(Cl)c1)N1CCN(Cc2ccc3c(c2)OCO3)CC1 | -3 | -3 | 0 | 0 | 2
CCOC(=O)c1sc(NC(=O)CSc2n[nH]c(-c3ccccc3)n2)c(C#N)c1C | -2 | -36* | 0 | -6 | 26
O=C(C1=C[C@H](c2csc3ccccc23)C[C@H](OCc2ccc(CO)cc2)O1)N1CCN(Cc2ccc3c(c2)OCO3)CC1 | 4 | -34* | 1 | -6 | 0
CN1CCN(C(=O)C2=C[C@H](c3coc4ccccc4c3=O)C[C@H](OCc3ccc(CO)cc3)O2)CC1 | 34* | -20 | 0 | -8 | -3
Cc1ccc(Cl)c(OCCCCN(C)Cc2ccccc2)c1 | -12 | -29 | 0 | 4 | 3
CCCCSc1nc(O)c(C2OC(=O)c3c2ccc(OC)c3OC)c(=O)n1-c1ccccc1 (stereo unspecified) | 2 | -34* | 0 | 31* | 1
Cc1cc2c(s1)c1cnn(Cc3c(F)ccc(C)c3F)c(=O)c1n2C | 12 | -24 | 0 | 4 | 0
CCc1ccc(S(=O)(=O)c2nnn3c2nc(NCCc2ccccc2)c2sccc23)cc1 | 4 | -27 | 0 | 9 | 4
CC(=O)c1sc2nc(-c3cccs3)ccc2c1N | -2 | 1 | -1 | -5 | 11
O=C(Oc1cc(=O)oc2c1c(=O)n1c3c(cccc23)CC1)c1ccc(F)cc1 | -3 | -45* | 0 | -3 | -1
CC(=O)c1ccc(OC2OCCOC2Oc2ccc(C(C)=O)cc2)cc1 (stereo unspecified) | -9 | -39* | 0 | -1 | 7
NC(=O)c1ccc(NC(=O)CNCc2ccccc2Cl)cc1 | -8 | -4 | 0 | -3 | 5
Cc1ccc(/C=N/NC(=O)CSc2nc3ccccc3[nH]2)o1 | -6 | 1 | 0 | 6 | 1
CN(CC(=O)Nc1ccccc1Cl)C(=O)COC(=O)c1ccc(Cl)cc1[N+](=O)[O-] | -9 | -42* | -1 | 16 | 0
Cc1ccc(CNc2cc(C)nc3nc(-c4cccc(C)c4)nn23)cc1 | 1 | 5 | 3 | -5 | 12
SMILES | D1 potentiator | D1 antagonist | TRHR agonist | TRHR PAM | D1 agonist
O=C(CCC1CCN(C(=O)c2ccco2)CC1)NCc1ccc(F)cc1 | -15 | -50* | 0 | -6 | 0
O=C(NCCc1ccccc1)C(=O)NCC(c1cccs1)S(=O)(=O)c1cccs1 (stereo unspecified) | -2 | / | 0 | 3 | 25
CCc1cccc2c(-c3ccc(F)cc3)nc(SCC(=O)Nc3ccccc3)nc12 | 3 | 4 | 1 | 2 | 1
CCOC(=O)c1ccc(N2C(=O)c3n[nH]c(C)c3C2c2ccc(OC)c(OC)c2)cc1 (stereo unspecified) | -8 | -37* | 0 | 3 | 1
CC(OC(=O)CN1C(=O)NC2(CCCC2)C1=O)C(=O)Nc1cccc(Cl)c1Cl (stereo unspecified) | -11 | -51* | 1 | 2 | 1
C=C(C)c1cccc(C(C)(C)NC(=O)Nc2nncs2)c1 | -1 | -28 | -1 | 6 | 1
Cc1cc(Cl)ccc1OCC(=O)N(Cc1ccc(N(C)C)cc1)CC1CCCO1 (stereo unspecified) | -1 | 5 | -2 | -3 | 1
O=C1c2cccc3cccc(c23)C(=O)N1Cc1cccnc1 | -6 | 20 | -3 | 3 | 2
COC(=O)c1ccccc1NC(=O)Cc1noc2ccc(C)cc12 | -4 | -21 | 0 | 10 | -1
Cc1ccccc1OCC(=O)Nc1ccc(S(=O)(=O)N(Cc2ccccc2)c2ccccc2)cc1 | 1 | -51* | 1 | -3 | 4
CCOC(=O)c1c(CSC(=N)N)n(-c2ccc(C)cc2)c2cc(Br)c(OC(C)=O)cc12 | 2 | 25 | 2 | 4 | 39*
CCCNc1ncnc2nc[nH]c12 | 10 | 0 | 0 | 2 | -1
Cc1ccc(NC(=O)CSc2cn(CC(=O)N3CCOCC3)c3ccccc23)cc1Cl | -1 | -8 | 0 | 9 | 7
Cc1nn(C)c(C)c1S(=O)(=O)N(CC(=O)Nc1nccs1)c1ccc(C(C)C)cc1 | -2 | 1 | 0 | 14 | 1
CCOC(=O)COc1ccccc1/C=C\[N+](=O)[O-] | -11 | -86* | 7 | 0 | 0
COc1ccc(-c2nonc2NC(=O)c2ccco2)cc1OC | 3 | -37* | 0 | 0 | 1
CCOc1ccc(Sc2cc(C(=O)NCCCOC)c3ccccc3n2)cc1 | 4 | 4 | -1 | -7 | -3
CCOc1ccc(Cn2nnc(C(=O)NCCc3ccc(Cl)cc3)c2N)cc1 | / | -37* | 0 | -3 | 1
CCCc1cc(C(=O)NNC(=S)NCC)c2ccccc2n1 | -10 | -15 | -1 | -1 | 3
Cc1cc(C)cc(N(CC(=O)NC2CCCC2)C(=O)CCC(=O)Nc2nc(C)cs2)c1 | -9 | -19 | 0 | 23 | 58*
CC(CCc1ccc(O)cc1)N(C)CCc1ccccc1 (stereo unspecified) | -8 | -52* | 0 | -5 | 5
CCOC(=O)/C(=C/C=C1\Sc2cc(OCC)c(OCC)cc2N1CC)C(C)=O | 0 | -30* | 244* | 48* | 216*
Cc1ccc(C(=O)NCC(c2ccco2)S(=O)(=O)c2ccc(Cl)cc2)cc1C (stereo unspecified) | -3 | / | 0 | -6 | -1
COC(=O)Cc1c(C)nc2nc(NCc3ccc(Br)cc3)[nH]n2c1=O | 1 | 3 | 0 | -11 | 1
Cc1ccc(NC(=O)C2CCN(S(=O)(=O)c3ccc4c(c3)OCCCO4)CC2)nc1 | -7 | -33* | 0 | -2 | 2
c1ccc(-c2nc(NCCCN3CCOCC3)c3ccccc3n2)cc1 | -9 | 8 | 0 | -2 | 4

High-throughput results deposited in PubChem BioAssay by National Center for Advancing Translational Sciences (NCATS).
